Records with an inconclusive call do not appear. A call without a number means that no potency is given here. Values without a mark were called inactive. Calls of active or inactive are those of the source. Calls follow the shape of the full dose curve.
Assays:
[1] = Primary qHTS for Huh7 cytotoxicity: counterscreen for inhibitors of MERS-S pseudotyped particle cell entry (AID 1479147)
[2] = Primary qHTS for inhibitors of MERS-S pseudo-typed particle cell entry (AID 1479149); also: nearly all actives have a fitted effect of over 60% in size; also: potency is read from the fitted curve at half-maximal effect
[3] = Primary qHTS for Vero E6 cytotoxicity: counterscreen for inhibitors of SARS-S pseudo-typed particle cell entry (AID 1479150)

Structure (SMILES)	Potency [1]	Potency [2]	Potency [3]	activity change, negative = cytotoxicity [1]	outcome [2]	activity change, negative = cytotoxicity [3]
C#C[C@]1(O)CC[C@H]2[C@@H]3CCC4=CC(=O)CCC4=C3C=C[C@@]21CC	inactive	inactive	inactive	–	–	–
CCN(CC)CCOc1ccccc1C(=O)CCc1ccccc1	inactive	inactive	inactive	–	–	–
Cc1cc(C(C)(C)C)cc(C)c1CC1=NCCN1	inactive	inactive	inactive	–	–	–
CCOc1ccccc1C(N)=O	inactive	inactive	inactive	–	–	–
CCCCNc1ccc(C(=O)OCCN(CC)CC)cc1	inactive	inactive	inactive	–	–	–
CCCCC(CC)COC(=O)C(C#N)=C(c1ccccc1)c1ccccc1 (configuration not stated)	inactive	inactive	inactive	–	–	–
NS(=O)(=O)c1cc2c(cc1Cl)CN(C1CCCCC1)C2=O	inactive	inactive	inactive	–	–	–
CCCCCCCCCCCCCCCCC(C(=O)O)C(O)(CC(=O)O)C(=O)O (configuration not stated)	inactive	inactive	inactive	–	–	–
CCC1NC(=O)c2cc(S(N)(=O)=O)c(Cl)cc2N1 (configuration not stated)	inactive	inactive	inactive	–	–	–
CCc1ccc(C(=O)C(C)CN2CCCCC2)cc1 (configuration not stated)	inactive	inactive	inactive	–	–	–
CCCCCCOC(=O)NC(=N)c1ccc(NCc2nc3cc(C(=O)N(CCC(=O)OCC)c4ccccn4)ccc3n2C)cc1	inactive	10 µM (active)	inactive	–	–	–
CCCCN1CCCC[C@H]1C(=O)Nc1c(C)cccc1C	inactive	inactive	inactive	–	–	–
C[C@@H]1CCC[C@H](C)N1CCCC(O)(c1ccccc1)c1ccccn1 (some centres not stated)	inactive	inactive	inactive	–	–	–
CCN[C@@H]1C[C@H](N)[C@@H](OC2OC(CN)=CCC2N)[C@H](O)[C@H]1O[C@H]1OC[C@](C)(O)[C@H](NC)[C@H]1O (some centres not stated)	–	–	–	-16.5% [at 0.573 µM]	inactive [at 0.573 µM]	-4.98% [at 0.573 µM]

Reference: PubChem BioAssay (NCATS)
